Measured values taken from PubChem BioAssay (NCI).
About 79,000 compounds went through this panel and 15% of them were active in at least one assay; those are over-represented in the sample as a whole. Values without a mark were called inactive. Active and inactive are the calls of the source. No stated cut-off is given here; in the data, active means growth inhibition above about 70%; inactive means the rest.

Columns and labels:
[1] = NCI Yeast Anticancer Drug Screen. Data for the rad50 strain (AID 155);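 further: 0% = growth of vehicle-only cultures of the same strain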; details: S. cerevisiae rad50 strain growth inhibition, stronger effect = higher value
In short: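 Growth of the mutant yeast was measured after compound exposure and referenced to vehicle-treated cultures.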

[2] = NCI Yeast Anticancer Drug Screen. Data for the mec2-1 strain (AID 157); details: S. cerevisiae mec2-1 strain, stronger effect = higher value
In short: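 mec2-1 yeast strain, carrying an alteration in DNA damage repair or cell cycle control, was exposed to compounds; growth inhibition was measured relative to vehicle-treated controls.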

[3] = NCI Yeast Anticancer Drug Screen. Data for the sgs1 mgt1 strain (AID 161);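 further: 0% = growth of cultures given vehicle only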; details: S. cerevisiae sgs1 mgt1 strain, stronger effect = higher value
In short: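 Growth of a repair-deficient yeast mutant was monitored after compound treatment and expressed as inhibition relative to vehicle-treated cultures.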

[4] = NCI Yeast Anticancer Drug Screen. Data for the cln2 rad14 strain (AID 165);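 further: 0% = growth equal to vehicle treated cultures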; details: S. cerevisiae cln2 rad14 strain, stronger effect = higher value
In short: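 Yeast carrying cln2 and rad14 alterations (cell cycle control and DNA damage repair) were exposed to compounds. Growth inhibition was measured against vehicle-treated controls.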

[5] = NCI Yeast Anticancer Drug Screen. Data for the bub3 strain (AID 167); details: S. cerevisiae bub3 mutant strain, stronger effect = higher value
In short: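 Whole-cell yeast assay. The mutant strain was incubated with compounds, and growth inhibition was determined by comparison with vehicle-treated cells.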

[6] = NCI Yeast Anticancer Drug Screen. Data for the mlh1 rad18 strain (AID 175); details: S. cerevisiae mlh1 rad18 strain growth inhibition, stronger effect = higher value
In short: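 Growth inhibition of the yeast strain was measured after compound exposure and expressed relative to vehicle-treated controls. The strain carries defined defects in DNA damage repair.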

[7] = at 5.0 µM (retest, dose inferred, filed as 0.5)
[8] = at 50.0 µM (retest, dose inferred, filed as 5.0)

| SMILES | growth inhibition [1, 7] | growth inhibition [1, 8] | growth inhibition ([1]; at 50.0 µM) | growth inhibition [2, 7] | growth inhibition [2, 8] | growth inhibition ([2]; at 50.0 µM) | growth inhibition [3, 7] | growth inhibition [3, 8] | growth inhibition ([3]; at 50.0 µM) | growth inhibition [4, 7] | growth inhibition [4, 8] | growth inhibition ([4]; at 50.0 µM) | growth inhibition [5, 7] | growth inhibition [5, 8] | growth inhibition ([5]; at 50.0 µM) | growth inhibition [6, 7] | growth inhibition [6, 8] | growth inhibition ([6]; at 50.0 µM) |
| --- | --- | --- | --- | --- | --- | --- | --- | --- | --- | --- | --- | --- | --- | --- | --- | --- | --- | --- |
| CCOC(=O)c1cc(CC)sc1NC(=O)CC(C)=O | 42% | 58% | 46% | 35% | 53% | 17.9% | 42% | 56% | 57.2% | 38% | 44% | 59.5% | 44% | 78% (active) | 70.8% (active) | 46% | 71% (active) | 61.1% |
| Fc1cccc(F)c1C1SCc2nc3cc4ccccc4cc3n21 (stereo not given) | 35% | 83% (active) | 23.1% | 24% | 66% | 56.3% | 23% | 47% | 78.5% (active) | 27% | 31% | 80.1% (active) | 30% | 75% (active) | 80.2% (active) | 28% | 75% (active) | 42.5% |
| C/C(=N\NC(=S)N1CC2CCC(CC2)C1)c1ccccn1 | 33% | 65% | 86.7% (active) | 13% | 73% (active) | 89.7% (active) | 26% | 76% (active) | 88.8% (active) | 23% | 81% (active) | 79.1% (active) | 21% | 80% (active) | 88.7% (active) | 25% | 68% | 92.3% (active) |
| O=C(c1ccccc1)C(Br)[N+](=O)[O-] (stereo not given) | 99% (active) | 99% (active) | 99.7% (active) | 99% (active) | 99% (active) | 99.7% (active) | 99% (active) | 100% (active) | 99.7% (active) | 93% (active) | 99% (active) | 99.7% (active) | 100% (active) | 100% (active) | 99.8% (active) | 99% (active) | 99% (active) | 99.7% (active) |
| O=C1c2ccccc2Cc2cccc(Cl)c21 | 15% | 72% (active) | 88.5% (active) | 6% | 15% | 24.3% | 4% | 13% | 28.6% | 0% | 5% | 17.4% | 1% | 19% | 13.8% | 2% | 17% | 33% |
| CN=C(N)N/N=C(\C)c1ccc2c(c1)Cc1ccccc1-2 | 32% | 98% (active) | 77.5% (active) | 19% | 99% (active) | 59.9% | 51% | 96% (active) | 84.2% (active) | 42% | 86% (active) | 52.8% | 48% | 95% (active) | 81.5% (active) | 26% | 96% (active) | 92.7% (active) |
| Fc1ccc(NCCS)cc1 | -18% | 90% (active) | 85.2% (active) | -27% | 95% (active) | 87.8% (active) | -18% | 61% | 79.1% (active) | -4% | 66% | 60.2% | 10% | 93% (active) | 86.9% (active) | -31% | 90% (active) | 84.3% (active) |
| CCC(C)(O)Cc1ccc(Cl)cc1 (stereo not given) | 4% | -3% | -14.7% | 1% | -2% | 41.9% | 0% | -1% | 1.65% | 3% | -5% | -39.8% | -6% | -7% | -23.3% | 3% | -5% | -6.8% |
| CC(C)N=C(N)/N=C(\N)Nc1ccc2ccc3ccccc3c2c1 | 3% | 99% (active) | 99.8% (active) | -9% | 99% (active) | 25.1% | 12% | 100% (active) | 99.7% (active) | 3% | 100% (active) | 99.5% (active) | 27% | 99% (active) | 46.3% | 41% | 99% (active) | 99.7% (active) |
| NC(=S)N/N=C/c1ncccc1O | -157% | -91% | 24.4% | -50% | 19% | 80.2% (active) | -63% | -30% | 7.55% | -68% | -73% | -23.4% | -74% | -78% | -7.5% | -123% | -101% | 21.4% |
